Among all 290,000 compounds or so, about 2,200 (0.76%) were called active. Cut-off read from the data, not from the text of the source: active = inhibition above about 30%; inconclusive = no clear call, values can overlap the other calls; inactive = below that. The sample as a whole holds a higher share of actives than the screen did.
These molecules were tested against Protein RecA (Mycobacterium tuberculosis (strain ATCC 25618 / H37Rv)) (UniProt P9WHJ3) (assay: Mtb RecA intein splicing inhibitors, primary screen, biochemical, fluorescence, HTS (AID 2221;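 note: 0% = vehicle wells and 100% = reference inhibitor control wells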)). Conditions: cell-free RecA intein splicing, hits give high values, concentration not given here.
Protein RecA (Mycobacterium tuberculosis (strain ATCC 25618 / H37Rv)), sequence (P9WHJ3 whole entry, looked up): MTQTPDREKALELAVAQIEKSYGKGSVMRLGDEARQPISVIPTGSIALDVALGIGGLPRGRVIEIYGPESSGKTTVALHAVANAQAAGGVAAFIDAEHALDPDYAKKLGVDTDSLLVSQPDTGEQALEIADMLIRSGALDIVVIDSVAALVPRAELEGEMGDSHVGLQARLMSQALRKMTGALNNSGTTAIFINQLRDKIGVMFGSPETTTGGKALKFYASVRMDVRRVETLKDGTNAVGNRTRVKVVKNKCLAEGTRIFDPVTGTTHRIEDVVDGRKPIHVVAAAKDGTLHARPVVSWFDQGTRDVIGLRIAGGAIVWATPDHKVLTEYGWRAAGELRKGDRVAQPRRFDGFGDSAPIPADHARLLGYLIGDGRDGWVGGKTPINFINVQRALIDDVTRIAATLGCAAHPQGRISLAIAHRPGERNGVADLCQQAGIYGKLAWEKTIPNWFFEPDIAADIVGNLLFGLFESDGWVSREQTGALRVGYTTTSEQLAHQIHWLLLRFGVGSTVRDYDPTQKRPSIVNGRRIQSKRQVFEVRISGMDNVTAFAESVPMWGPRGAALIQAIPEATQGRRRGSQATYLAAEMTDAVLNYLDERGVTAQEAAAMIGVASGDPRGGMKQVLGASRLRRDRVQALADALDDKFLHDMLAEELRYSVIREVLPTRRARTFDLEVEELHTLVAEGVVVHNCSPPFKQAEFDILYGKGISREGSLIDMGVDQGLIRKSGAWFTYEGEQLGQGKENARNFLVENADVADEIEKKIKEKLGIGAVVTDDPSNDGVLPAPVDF

Structure (SMILES)	inhibition
COC(=O)CC1=NN(c2nc(C)cc(C)n2)C(=O)C1	36.2% (active)
CN(C)c1ccc(/C=C2\NC(=S)N(Cc3ccccc3)C2=O)cc1	-1.92% (inactive)
Cc1cc(C)c(C)c(S(=O)(=O)N[C@@H](C)C(=O)OC(C)C(=O)NC(N)=O)c1C (some centres undefined)	-2.04% (inactive)
NC(=O)c1cc(S(=O)(=O)NCCCc2ccco2)cs1	-6.35% (inactive)
O=C(c1nnc(-c2ccc(Cl)cc2)o1)C1CCCC1	-10.3% (inactive)
COc1ccc(N(C(=O)c2snc(C(N)=O)c2N)C(C(=O)NC2CCCC2)c2ccc(C)o2)c(OC)c1 (centres undefined)	5.96% (inactive)
CCCc1[nH]nc2c1C(c1ccc(OC)c(Cn3nc(C)c(Br)c3C)c1)C(C#N)=C(N)O2 (centres undefined)	16.3% (inactive)
Cc1ccc(CNC(=O)CCN2C(=O)[C@@H]3Cc4ccccc4CN3C2=O)cc1	58% (active)
CCOC(=O)c1c(-c2ccc(C)cc2)csc1/N=C(\C)C1=C(O)c2ccccc2C1=O	-0.167% (inactive)
Cc1cccc(NC(=O)c2nc[nH]c2C(=O)NCC(=O)OCc2ccccc2)c1	-3.32% (inactive)
CCc1cccc(NC(=O)CCC(=O)O)c1	-2.03% (inactive)
CC1=NNC(=O)C1Cc1c(Cl)cccc1Cl (centres undefined)	90.8% (active)
O=C1Nc2cc(C(=O)N3CCC(N4CCCCC4)CC3)ccc2S/C1=C\c1ccccc1	1.2% (inactive)
O=C(c1cccnc1)N1CCN(S(=O)(=O)c2cccs2)CC1	-1.81% (inactive)
COc1ccc(NC(=O)/C(Cl)=C(/Cl)S(=O)Cc2ccc(C)cc2)cn1 (centres undefined)	89% (active)
CC(C)Oc1ccc(CCC(=O)NNC(=S)NCc2ccccc2)cc1	0.193% (inactive)
COc1ccccc1CN1CCCC(N2CCN(c3ccc(F)cc3)CC2)C1 (centres undefined)	1.51% (inactive)
O=C(CSc1nc2ccccc2c(=O)[nH]1)Nc1nc(-c2ccc(Br)cc2)cs1	1.49% (inactive)
CCC(C)N(C(=O)Cn1nc(C)c([N+](=O)[O-])c1C)C1CCS(=O)(=O)C1 (centres undefined)	2.19% (inactive)
COc1ccc(C2NC(=S)NC3=C2CCc2ccccc23)cc1OC (centres undefined)	45.9% (active)
O=C(CSC1=NCCS1)Nc1nc(-c2ccccc2)cs1	37.4% (active)
CCSc1nnc(NC(=O)c2ccc(C)cc2)s1	2.42% (inactive)
CCOc1ccc(C2NC(=S)NC3=C2CCc2ccccc23)cc1 (centres undefined)	15% (inactive)
O=C(N/N=C/c1ccc2c(c1)OCO2)C(=O)N1CCCC1	-2.18% (inactive)

Structure (SMILES)	inhibition
CCOC(=O)C1Cn2c(nc3c(c2=O)C(C)(CC)Cc2ccccc2-3)S1 (centres undefined)	-3.72% (inactive)
CCOc1ccccc1Nc1ccc2nonc2c1[N+](=O)[O-]	2.95% (inactive)
CCN(C(=O)CSc1nnc(-c2ccc(OC(F)F)cc2)n1N)C1CCS(=O)(=O)C1 (centres undefined)	-2.58% (inactive)
O=C(CCN1C(=O)/C(=C/c2cccs2)SC1=S)NNC(=O)c1cccc(O)c1	-2.74% (inactive)
Cc1nnc(NC(=O)CCCOc2ccccc2)s1	-1.92% (inactive)
Oc1ccc(N=Cc2sc3ccccc3c2Cl)cc1	34.2% (active)
Cc1nn(C)cc1/C=C1\CCC/C(=C\c2cn(C)nc2C)C1=O	1.91% (inactive)
COc1ccc(N(CC(=O)NCC2CCCO2)C(=O)CCC(=O)Nc2nccs2)c(OC)c1 (centres undefined)	1.28% (inactive)
O=C(C1CCN(Cc2ccc(Cl)cc2)CC1)N1CCN(Cc2ccc3c(c2)OCO3)CC1	-0.0543% (inactive)
O=[N+]([O-])c1c(NCCO)cc(Sc2nc3ccccc3s2)c2nonc12	94.4% (active)
COc1ccc(C2/C(=C(/O)c3ccccc3)C(=O)C(=O)N2C)c(OC)c1 (centres undefined)	1.48% (inactive)
CCOC(=O)CSc1nnc(CNC(=O)c2cccs2)n1-c1cc(OC)ccc1OC	-0.643% (inactive)
COC(=O)N(NC(=O)C(O)(C(C)C)C(C)C)c1ccccc1	-3.28% (inactive)
O=C(N/N=C\c1cc(Br)c(Br)o1)C1COc2ccccc2O1 (centres undefined)	0.81% (inactive)
CCc1c(-c2ccccc2)nc(N)c(C#N)c1-c1cccs1	4.71% (inactive)
Cn1cc(CCC(=O)NC2CC2)c2ccccc21	-0.418% (inactive)
O=C(Cc1cc(=O)[nH][nH]1)N/N=C/c1ccccc1[N+](=O)[O-]	86.9% (active)
Cc1c(Cl)cccc1NC(=O)CCC(=O)N/N=C/c1ccco1	-1.26% (inactive)
CSCC[C@H](NC(=O)N1CCn2c1nc1ccccc12)C(=O)NC1CCCCC1	0.784% (inactive)
Cc1ccc(OCCCn2c(=O)oc3ccccc32)cc1	2.53% (inactive)
Cc1ccc(SCCSc2ncccn2)cc1	-1.76% (inactive)
O=C1N[C@H](Cc2ccccc2)C(=O)N[C@H]1Cc1cn(S(=O)(=O)c2ccccc2)c2ccccc12	2.29% (inactive)
Cc1ccc(NC(=O)CSc2nnc(CNC(=O)c3ccccc3F)o2)cc1	-1.52% (inactive)
CC(=O)c1c(N2CCN(c3ccc(F)cc3)CC2)nc(=S)n(-c2ccccc2)c1C	-0.168% (inactive)

Structure (SMILES)	inhibition
Cc1ccc(-n2nc3c(=O)n(C(C)C(=O)NCc4ccc5c(c4)OCO5)nc(C)c3c2C)cc1 (centres undefined)	3.2% (inactive)
CCCCCCCCCCOC(=O)Cn1c(COc2ccc(C)cc2)[n+](C)c2ccccc21	51.7% (active)
CCN(CC)c1ccc([N+](=O)[O-])c2cccnc12	14.5% (inactive)
Cc1cc(C)c(NC(=O)CN2C(=O)NC(Cc3ccccc3)C2=O)c(C)c1 (centres undefined)	0.835% (inactive)
CN1c2ccc(C=O)c3c(C=O)ccc(c23)N(C)C1(C)C	63.9% (active)
O=C(CN1C(=O)CC(c2ccccc2)=Nc2ccccc21)NC1CCCCC1	-1.07% (inactive)
CC1CCC(NC(=O)C2c3ccccc3C(=O)N2Cc2ccc3c(c2)OCO3)CC1 (centres undefined)	-1.41% (inactive)
COc1ccc(C(=O)NC2CC(C)(C)Cc3c2cnn3-c2ccccc2C)o1 (centres undefined)	3.96% (inactive)
Cc1ccc(S(=O)(=O)N(Cc2cccc([N+](=O)[O-])c2)C(=O)N2CCN(C)CC2)cc1	1.46% (inactive)
Cc1ccc(NC(=O)OCc2cncs2)cc1	-1.45% (inactive)
O=C(CN(C(=O)c1csnn1)c1cccc(Cl)c1)NC1CCCC1	-3.49% (inactive)
CCOC(=O)c1cc(S(=O)(=O)NCCc2ccc(OC)c(OC)c2)cn1C	-0.521% (inactive)
CC(=O)Nc1cccc(NC(=O)CSc2nccn2Cc2ccc(F)cc2)c1	-1.4% (inactive)
Cc1oc2cc([N+](=O)[O-])c(O)c([N+](=O)[O-])c2c1C(=O)c1ccc(Br)cc1	41.5% (active)
COc1ccc(-c2nnc(SCC(=O)Nc3cccnc3Cl)n2C)cc1	-0.381% (inactive)
COCCN1CCN(C(=O)c2cc(COc3ccc(F)cc3Cl)on2)CC1	-1.15% (inactive)
CC(=O)c1cccc(NC(=O)C2COc3ccccc3O2)c1 (centres undefined)	0.944% (inactive)
CC(=O)Oc1ccc(N(C(C)=O)S(=O)(=O)c2ccc3ccccc3c2)cc1Br	36.3% (active)
CCCc1nnc(NC(=O)CCC(=O)NC2CC2)s1	-1.59% (inactive)
Cc1ccccc1C(CC(=O)c1cccs1)C(C#N)C#N (centres undefined)	63.2% (active)
Cc1ccc(Nc2cc(C)nc3c(C)ccc([N+](=O)[O-])c23)cc1	63.3% (active)
COc1ccc2sc(N(CCCN(C)C)C(=O)c3ccc(S(=O)(=O)N(C)C4CCCCC4)cc3)nc2c1	2.28% (inactive)
Cc1onc(-c2c(Cl)cccc2Cl)c1C(=O)c1c[nH]c(C(=O)NC2CC2)c1	5.76% (inactive)
O=C(CCN1C(=O)[C@@H]2Cc3ccccc3CN2C1=O)NCCc1ccccc1	-9.37% (inactive)

Structure (SMILES)	inhibition
CC(=O)c1c(C)c[nH]c1C	0.735% (inactive)
C[C@H](C(=O)CC(=O)OC(C)(C)C)[C@H](O)c1ccc(C(F)(F)F)cc1	0.927% (inactive)
N#Cc1nc(N)nc(N(c2ccccc2)c2ccccc2)n1	37.4% (active)
CSc1nnc(NC(=O)c2nc(S(=O)(=O)Cc3ccc(C)cc3)ncc2Cl)s1	82.8% (active)
ClC1(Cl)CC1CSc1ncn[nH]1 (centres undefined)	-0.379% (inactive)
CC(=O)O[C@]1(C(C)=O)CC[C@H]2[C@@H]3C=C(C)C4=CC(=O)CC[C@]4(C)[C@H]3CC[C@@]21C	11% (inactive)
O=C(CCCN1C(=O)/C(=C/c2cccs2)SC1=S)Nc1ccc(O)cc1	59% (active)
Cc1[nH][nH]c(=O)c1C(c1ccc2c(c1)OCO2)c1c(C)[nH][nH]c1=O	97.8% (active)
COc1ccc(-n2nnnc2CNC(=O)c2ccc3ccccc3c2)cc1	-1.28% (inactive)
O=C(Nc1ccc(F)cc1)C(=O)c1cn(CC(=O)N2CCOCC2)c2ccccc12	-4.57% (inactive)
N#Cc1c(N2CCCCC2)nc(N)c2c(N)nc(SCC(=O)O)cc12	61.1% (active)
CCCC/C(C)=N/NC(=O)NC1CCCCC1	-5.59% (inactive)
CSc1ncc(Cl)c(C(=O)Nc2cc(C)ccc2C)n1	-0.95% (inactive)
CCc1ccccc1N(CC(=O)NCC1CCCO1)C(=O)CCC(=O)Nc1nccs1 (centres undefined)	-1.77% (inactive)
S=C(Nc1ccc(Cl)cc1Cl)N1CCCC1	-0.599% (inactive)
O=C(CCl)N(Cc1cccc([N+](=O)[O-])c1)c1cccc(Cl)c1	88.1% (active)
COC(=O)C(C)n1cnc2c(nnn2-c2ccc(F)cc2)c1=O (centres undefined)	-1.59% (inactive)
CC(NC(=O)c1ccco1)c1ccc2c(c1)OCO2 (centres undefined)	-3.46% (inactive)
COc1cc(C(=O)NCc2ccc3c(c2)cc(C)n3C)cc(OC)c1OC	1.47% (inactive)
COc1ccc(-c2csc(Cc3nc(O)cs3)n2)cc1	8.96% (inactive)
CCOC(=O)C1=C(CC)OC(N)=C(C#N)C1c1ccc(F)cc1F (centres undefined)	-3.52% (inactive)
COc1ccc(-c2ccc(Nc3ccc(S(=O)(=O)N4CCCC4)cc3)nn2)cc1OC	-1.08% (inactive)

From PubChem BioAssay AID2221 (Broad Institute, 2009)
